# Assay results published in article PMC7862700, “An all-to-all approach to the identification of sequence-specific readers for epigenetic DNA modifications on cytosine”.
# Assays:
# Assay in all cases: DAPPL (digital affinity profiling via proximity ligation, sequencing); 10 mM Tris-HCl pH 7.5, 50 mM NaCl, 1 mM DTT, 4% glycerol, room temperature, 30 min; GST-TFs on glutathione beads, 16-mer random dsDNA library, 0.1% formaldehyde crosslink after washing; high values mean tight binding
# FEV = biological target: T1, FEV (Homo sapiens, UniProt Q99581 1-238); details: protein: recombinant; tags: N-terminal GST; dsDNA, one strand shown
# T1 sequence: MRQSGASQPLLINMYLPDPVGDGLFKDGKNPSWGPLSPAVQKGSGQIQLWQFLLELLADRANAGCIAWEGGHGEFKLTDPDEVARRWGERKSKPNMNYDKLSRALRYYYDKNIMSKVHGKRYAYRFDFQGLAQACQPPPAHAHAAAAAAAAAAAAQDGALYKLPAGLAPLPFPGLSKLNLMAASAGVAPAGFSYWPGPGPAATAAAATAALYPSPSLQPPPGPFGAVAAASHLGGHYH
# Outline: (§1)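 Human transcription factors were made in yeast as GST fusions, captured on glutathione beads and barcoded with DNA. With a tag-only sample included, the pool was incubated with 200 nmole of a random double-stranded 16-mer DNA library in Tris/NaCl/DTT/glycerol buffer at room temperature for 30 min, then crosslinked with 0.1% formaldehyde after washing, ligated by proximity, amplified and sequenced. For binding signal, each hexamer's read frequency for a factor is divided by its frequency for the tag-only sample.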
# ETV5 = ETV5 (Homo sapiens, UniProt P41161 1-510); details: protein: recombinant; tags: N-terminal GST; dsDNA, one strand shown
# Outline: as §1
# HSF1 = HSF1 (Homo sapiens, UniProt Q00613 1-529); details: protein: recombinant; tags: N-terminal GST; chain copies: 3; dsDNA, one strand shown
# Outline: as §1
# SPIC = biological target: T2, SPIC (Homo sapiens, UniProt Q8N5J4 1-248); details: protein: recombinant; tags: N-terminal GST; dsDNA, one strand shown
# T2 sequence: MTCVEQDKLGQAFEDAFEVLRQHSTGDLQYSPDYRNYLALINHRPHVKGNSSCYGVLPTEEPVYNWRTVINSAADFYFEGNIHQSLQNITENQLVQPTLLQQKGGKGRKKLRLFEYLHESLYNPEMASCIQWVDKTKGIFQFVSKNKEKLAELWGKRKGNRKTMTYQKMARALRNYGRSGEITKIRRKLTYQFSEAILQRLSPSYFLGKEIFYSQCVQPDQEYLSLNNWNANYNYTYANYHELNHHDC
# Outline: as §1
# ELF4 = ELF4 (Homo sapiens, UniProt Q99607 1-663); details: protein: recombinant; tags: N-terminal GST; dsDNA, one strand shown
# Outline: as §1
# ELK4 = biological target: T3, ELK4 (Homo sapiens, UniProt P28324-2 1-405); details: protein: recombinant; tags: N-terminal GST; dsDNA, one strand shown
# T3 sequence: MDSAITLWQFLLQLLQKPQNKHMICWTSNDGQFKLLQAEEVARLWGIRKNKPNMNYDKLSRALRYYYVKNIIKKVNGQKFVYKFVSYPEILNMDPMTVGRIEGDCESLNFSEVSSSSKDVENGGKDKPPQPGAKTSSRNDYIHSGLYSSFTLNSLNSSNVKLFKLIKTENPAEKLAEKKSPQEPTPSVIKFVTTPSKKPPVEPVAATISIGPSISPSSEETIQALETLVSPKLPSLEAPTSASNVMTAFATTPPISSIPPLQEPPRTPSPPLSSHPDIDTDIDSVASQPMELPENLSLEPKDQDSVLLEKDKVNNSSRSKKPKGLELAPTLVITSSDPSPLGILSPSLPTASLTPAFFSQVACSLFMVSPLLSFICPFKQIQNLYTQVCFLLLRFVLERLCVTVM
# Outline: as §1
# ETV2 = biological target: T4, ETV2 (Homo sapiens, UniProt O00321 1-342); details: protein: recombinant; tags: N-terminal GST; dsDNA, one strand shown
# T4 sequence: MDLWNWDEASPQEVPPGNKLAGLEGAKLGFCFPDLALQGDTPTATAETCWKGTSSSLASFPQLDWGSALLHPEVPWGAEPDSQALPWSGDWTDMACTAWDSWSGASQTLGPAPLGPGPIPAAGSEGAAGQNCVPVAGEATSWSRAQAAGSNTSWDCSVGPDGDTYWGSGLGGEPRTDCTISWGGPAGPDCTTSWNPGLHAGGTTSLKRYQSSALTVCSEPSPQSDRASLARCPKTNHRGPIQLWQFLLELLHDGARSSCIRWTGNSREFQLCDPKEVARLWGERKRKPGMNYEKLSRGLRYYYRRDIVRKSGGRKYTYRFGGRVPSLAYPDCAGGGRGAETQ
# Outline: as §1
# ELF3 = biological target: T5, ELF3 (Homo sapiens, UniProt P78545 1-371); details: protein: recombinant; tags: N-terminal GST; dsDNA, one strand shown
# T5 sequence: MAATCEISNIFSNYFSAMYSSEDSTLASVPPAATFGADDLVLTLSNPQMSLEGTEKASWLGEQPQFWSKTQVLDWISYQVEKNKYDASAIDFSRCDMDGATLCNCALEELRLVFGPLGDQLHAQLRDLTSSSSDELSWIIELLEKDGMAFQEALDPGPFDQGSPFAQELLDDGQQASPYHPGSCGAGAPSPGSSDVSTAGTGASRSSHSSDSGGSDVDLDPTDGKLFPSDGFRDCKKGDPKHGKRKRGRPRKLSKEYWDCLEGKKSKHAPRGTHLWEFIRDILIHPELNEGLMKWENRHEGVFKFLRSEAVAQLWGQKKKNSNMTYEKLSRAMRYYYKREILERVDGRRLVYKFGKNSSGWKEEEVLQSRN
# Outline: as §1
# CRX = CRX (Homo sapiens, UniProt O43186 1-299); details: protein: recombinant; tags: N-terminal GST; dsDNA, one strand shown
# Outline: as §1
# ETV1 = ETV1 (Homo sapiens, UniProt P50549 1-477); details: protein: recombinant; tags: N-terminal GST; dsDNA, one strand shown
# Outline: as §1
# ERF = biological target: T6, ERF (Homo sapiens, UniProt P50548 1-548); details: protein: recombinant; tags: N-terminal GST; dsDNA, one strand shown
# T6 sequence: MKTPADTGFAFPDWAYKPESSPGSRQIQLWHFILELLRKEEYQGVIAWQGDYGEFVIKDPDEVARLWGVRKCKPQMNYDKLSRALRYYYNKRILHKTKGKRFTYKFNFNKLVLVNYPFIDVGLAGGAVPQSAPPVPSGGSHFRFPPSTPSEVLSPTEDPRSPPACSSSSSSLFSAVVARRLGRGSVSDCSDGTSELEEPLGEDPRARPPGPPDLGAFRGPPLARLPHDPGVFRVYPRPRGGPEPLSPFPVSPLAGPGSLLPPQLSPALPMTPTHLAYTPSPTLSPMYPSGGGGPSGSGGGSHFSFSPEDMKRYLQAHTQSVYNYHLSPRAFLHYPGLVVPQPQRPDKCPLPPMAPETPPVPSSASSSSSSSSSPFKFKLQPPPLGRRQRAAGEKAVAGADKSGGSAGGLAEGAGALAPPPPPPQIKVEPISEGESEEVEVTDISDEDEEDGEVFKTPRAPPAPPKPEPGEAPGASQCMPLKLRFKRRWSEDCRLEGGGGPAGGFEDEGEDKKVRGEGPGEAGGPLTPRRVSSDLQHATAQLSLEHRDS
# Outline: as §1
# ETV3L = biological target: T7, ETV3L (Homo sapiens, UniProt Q6ZN32 1-361); details: protein: recombinant; tags: N-terminal GST; dsDNA, one strand shown
# T7 sequence: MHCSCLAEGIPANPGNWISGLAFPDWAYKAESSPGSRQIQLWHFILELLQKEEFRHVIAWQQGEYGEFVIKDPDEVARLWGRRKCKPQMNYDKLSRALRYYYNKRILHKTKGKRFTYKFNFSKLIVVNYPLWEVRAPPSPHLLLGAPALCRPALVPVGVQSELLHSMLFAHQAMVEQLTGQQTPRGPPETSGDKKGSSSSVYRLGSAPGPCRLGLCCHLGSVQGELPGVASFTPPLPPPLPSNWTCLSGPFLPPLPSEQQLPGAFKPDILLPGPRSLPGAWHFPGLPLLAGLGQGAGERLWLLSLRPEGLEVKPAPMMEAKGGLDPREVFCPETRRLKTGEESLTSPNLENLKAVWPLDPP
# Outline: as §1
# ETS2 = biological target: T8, ETS2 (Homo sapiens, UniProt P15036 1-469); details: protein: recombinant; tags: N-terminal GST; dsDNA, one strand shown
# T8 sequence: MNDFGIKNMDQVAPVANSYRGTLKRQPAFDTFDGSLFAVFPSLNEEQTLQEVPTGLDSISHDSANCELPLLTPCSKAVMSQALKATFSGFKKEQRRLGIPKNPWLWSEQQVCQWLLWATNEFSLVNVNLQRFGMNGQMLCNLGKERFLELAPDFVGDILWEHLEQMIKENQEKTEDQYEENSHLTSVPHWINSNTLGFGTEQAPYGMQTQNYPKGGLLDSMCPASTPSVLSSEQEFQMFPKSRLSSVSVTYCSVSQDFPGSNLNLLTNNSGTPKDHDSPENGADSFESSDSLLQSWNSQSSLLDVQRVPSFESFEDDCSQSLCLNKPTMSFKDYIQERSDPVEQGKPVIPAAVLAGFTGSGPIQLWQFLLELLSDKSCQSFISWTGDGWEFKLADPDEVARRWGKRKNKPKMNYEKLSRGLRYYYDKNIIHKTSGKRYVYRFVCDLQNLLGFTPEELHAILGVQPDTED
# Outline: as §1
# SPDEF = biological target: T9, SPDEF (Homo sapiens, UniProt O95238 1-335); details: protein: recombinant; tags: N-terminal GST; dsDNA, one strand shown
# T9 sequence: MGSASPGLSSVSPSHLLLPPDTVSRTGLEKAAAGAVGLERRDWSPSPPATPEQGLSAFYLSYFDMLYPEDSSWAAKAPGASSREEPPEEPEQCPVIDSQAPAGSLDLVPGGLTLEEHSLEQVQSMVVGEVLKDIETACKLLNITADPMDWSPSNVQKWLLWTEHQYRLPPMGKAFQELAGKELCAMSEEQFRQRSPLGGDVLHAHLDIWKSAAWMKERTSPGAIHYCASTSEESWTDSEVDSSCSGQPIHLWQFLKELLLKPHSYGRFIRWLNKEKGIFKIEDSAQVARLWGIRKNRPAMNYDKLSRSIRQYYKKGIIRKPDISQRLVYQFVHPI
# Outline: as §1
# ETV7 = biological target: T10, ETV7 (Homo sapiens, UniProt Q9Y603 1-341); details: protein: recombinant; tags: N-terminal GST; dsDNA, one strand shown
# T10 sequence: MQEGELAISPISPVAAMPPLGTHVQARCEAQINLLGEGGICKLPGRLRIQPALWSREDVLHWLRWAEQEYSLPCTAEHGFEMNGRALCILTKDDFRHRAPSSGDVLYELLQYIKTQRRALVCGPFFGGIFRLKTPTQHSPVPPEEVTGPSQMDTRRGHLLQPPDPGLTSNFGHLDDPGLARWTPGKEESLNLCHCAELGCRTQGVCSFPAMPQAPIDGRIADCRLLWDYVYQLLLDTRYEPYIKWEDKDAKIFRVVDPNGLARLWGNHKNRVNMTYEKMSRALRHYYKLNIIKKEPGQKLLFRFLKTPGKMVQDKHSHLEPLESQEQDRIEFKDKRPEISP
# Outline: as §1
# ELF5 = biological target: T11, ELF5 (Homo sapiens, UniProt Q9UKW6-2 1-255); details: protein: recombinant; tags: N-terminal GST; dsDNA, one strand shown
# T11 sequence: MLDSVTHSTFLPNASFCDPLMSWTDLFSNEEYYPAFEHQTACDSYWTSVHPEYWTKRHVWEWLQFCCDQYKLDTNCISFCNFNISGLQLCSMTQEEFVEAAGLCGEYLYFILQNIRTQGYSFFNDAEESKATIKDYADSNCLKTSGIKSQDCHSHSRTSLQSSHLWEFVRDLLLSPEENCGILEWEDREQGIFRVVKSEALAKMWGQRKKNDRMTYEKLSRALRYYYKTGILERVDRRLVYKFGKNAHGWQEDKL
# Outline: as §1
# ETV3 = biological target: T12, ETV3 (Homo sapiens, UniProt P41162-2 1-143); details: protein: recombinant; tags: N-terminal GST; dsDNA, one strand shown
# T12 sequence: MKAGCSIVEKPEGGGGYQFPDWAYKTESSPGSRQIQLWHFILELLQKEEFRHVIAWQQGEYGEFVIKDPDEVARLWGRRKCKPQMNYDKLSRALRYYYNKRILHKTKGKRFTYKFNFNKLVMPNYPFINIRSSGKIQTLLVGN
# Outline: as §1
# ETV6 = ETV6 (Homo sapiens, UniProt P41212 1-452); details: protein: recombinant; tags: N-terminal GST; dsDNA, one strand shown
# Outline: as §1
# Sequence of HSF1 (Q00613 whole entry): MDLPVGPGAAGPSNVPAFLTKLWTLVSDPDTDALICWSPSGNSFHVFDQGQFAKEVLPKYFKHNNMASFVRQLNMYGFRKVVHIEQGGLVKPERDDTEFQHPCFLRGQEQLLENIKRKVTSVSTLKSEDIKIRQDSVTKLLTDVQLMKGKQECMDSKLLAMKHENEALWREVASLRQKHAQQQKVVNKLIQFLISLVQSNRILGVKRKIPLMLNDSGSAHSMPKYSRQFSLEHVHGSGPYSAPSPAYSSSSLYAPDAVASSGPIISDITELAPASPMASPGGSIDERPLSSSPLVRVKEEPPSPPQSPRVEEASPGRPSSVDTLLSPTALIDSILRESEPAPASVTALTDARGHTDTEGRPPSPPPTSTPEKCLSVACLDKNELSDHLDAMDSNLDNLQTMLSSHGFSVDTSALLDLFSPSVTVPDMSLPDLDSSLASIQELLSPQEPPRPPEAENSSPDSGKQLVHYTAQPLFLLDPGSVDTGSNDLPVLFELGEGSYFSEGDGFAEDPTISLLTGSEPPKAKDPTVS
# Sequence of ETV6 (P41212 whole entry): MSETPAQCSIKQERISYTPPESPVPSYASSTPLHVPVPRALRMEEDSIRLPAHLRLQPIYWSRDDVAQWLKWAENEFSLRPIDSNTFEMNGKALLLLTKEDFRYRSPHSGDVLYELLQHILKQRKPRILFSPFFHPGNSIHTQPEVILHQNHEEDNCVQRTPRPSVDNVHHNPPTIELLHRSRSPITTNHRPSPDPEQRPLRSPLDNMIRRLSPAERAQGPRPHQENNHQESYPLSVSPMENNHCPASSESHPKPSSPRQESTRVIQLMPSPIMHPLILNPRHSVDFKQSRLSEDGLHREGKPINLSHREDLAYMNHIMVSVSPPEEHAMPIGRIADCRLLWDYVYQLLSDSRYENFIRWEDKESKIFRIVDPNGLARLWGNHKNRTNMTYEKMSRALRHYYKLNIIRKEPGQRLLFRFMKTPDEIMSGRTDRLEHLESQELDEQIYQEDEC
# Sequence of ELF4 (Q99607 whole entry): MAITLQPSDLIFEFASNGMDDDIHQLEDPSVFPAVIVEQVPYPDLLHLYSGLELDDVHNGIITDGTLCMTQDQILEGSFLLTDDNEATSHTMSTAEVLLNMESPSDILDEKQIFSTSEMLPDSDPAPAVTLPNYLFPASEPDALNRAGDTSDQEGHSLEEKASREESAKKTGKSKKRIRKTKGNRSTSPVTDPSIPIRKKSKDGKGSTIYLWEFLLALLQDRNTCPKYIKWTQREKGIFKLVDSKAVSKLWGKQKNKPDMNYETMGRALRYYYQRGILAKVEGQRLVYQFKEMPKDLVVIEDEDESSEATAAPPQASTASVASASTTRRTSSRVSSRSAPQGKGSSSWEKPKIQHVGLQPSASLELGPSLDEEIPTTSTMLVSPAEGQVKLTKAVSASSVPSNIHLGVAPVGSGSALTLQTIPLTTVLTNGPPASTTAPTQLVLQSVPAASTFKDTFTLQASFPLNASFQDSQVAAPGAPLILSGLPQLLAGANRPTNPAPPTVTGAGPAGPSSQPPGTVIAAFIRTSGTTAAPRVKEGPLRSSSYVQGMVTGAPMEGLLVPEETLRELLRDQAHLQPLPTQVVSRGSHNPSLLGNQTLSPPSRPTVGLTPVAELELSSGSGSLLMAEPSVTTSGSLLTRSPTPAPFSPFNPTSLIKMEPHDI
# Sequence of ETV5 (P41161 whole entry): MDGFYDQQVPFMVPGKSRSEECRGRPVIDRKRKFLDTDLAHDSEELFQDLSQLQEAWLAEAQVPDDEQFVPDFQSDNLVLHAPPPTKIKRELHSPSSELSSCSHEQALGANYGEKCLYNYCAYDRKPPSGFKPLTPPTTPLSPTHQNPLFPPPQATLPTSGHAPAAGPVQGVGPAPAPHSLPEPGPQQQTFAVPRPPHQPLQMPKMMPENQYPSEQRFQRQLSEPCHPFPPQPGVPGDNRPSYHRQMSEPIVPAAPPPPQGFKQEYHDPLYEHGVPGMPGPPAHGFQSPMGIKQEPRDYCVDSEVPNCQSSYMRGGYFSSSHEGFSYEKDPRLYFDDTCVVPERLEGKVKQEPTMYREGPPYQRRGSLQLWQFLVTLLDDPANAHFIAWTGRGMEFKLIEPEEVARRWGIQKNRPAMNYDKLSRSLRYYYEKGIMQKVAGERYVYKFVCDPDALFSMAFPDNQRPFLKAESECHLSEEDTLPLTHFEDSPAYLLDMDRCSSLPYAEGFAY
# Sequence of CRX (O43186 whole entry): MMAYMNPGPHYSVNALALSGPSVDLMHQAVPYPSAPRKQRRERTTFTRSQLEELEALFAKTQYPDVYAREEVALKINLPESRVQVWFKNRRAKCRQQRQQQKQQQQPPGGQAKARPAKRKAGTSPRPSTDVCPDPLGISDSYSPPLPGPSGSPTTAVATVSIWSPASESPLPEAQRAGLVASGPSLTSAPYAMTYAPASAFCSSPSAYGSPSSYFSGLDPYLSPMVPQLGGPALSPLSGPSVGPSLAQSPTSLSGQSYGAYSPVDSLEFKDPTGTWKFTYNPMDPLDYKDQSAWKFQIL
# Sequence of ETV1 (P50549 whole entry): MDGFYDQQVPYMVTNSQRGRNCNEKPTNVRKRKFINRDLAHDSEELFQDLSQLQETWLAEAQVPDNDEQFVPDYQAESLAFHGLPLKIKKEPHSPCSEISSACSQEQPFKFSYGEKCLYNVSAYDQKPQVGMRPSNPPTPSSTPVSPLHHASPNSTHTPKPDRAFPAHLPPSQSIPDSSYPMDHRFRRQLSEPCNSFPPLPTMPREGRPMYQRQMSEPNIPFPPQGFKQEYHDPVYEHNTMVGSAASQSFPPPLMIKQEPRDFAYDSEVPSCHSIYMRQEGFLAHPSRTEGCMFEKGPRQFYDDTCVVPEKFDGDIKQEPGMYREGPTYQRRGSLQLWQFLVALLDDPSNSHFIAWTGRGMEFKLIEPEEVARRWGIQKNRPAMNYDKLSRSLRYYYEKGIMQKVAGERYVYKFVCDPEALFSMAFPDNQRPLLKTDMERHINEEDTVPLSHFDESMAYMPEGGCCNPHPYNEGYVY
sequence,measurement,setting,value
CCTACG,binding signal,FEV,"1.48 fold enrichment (6-mer frequency, TF over GST control)"
same,binding signal,ETV5,"1.32 fold enrichment (6-mer frequency, TF over GST control)"
same,binding signal,HSF1,"1.21 fold enrichment (6-mer frequency, TF over GST control)"
same,binding signal,SPIC,"1.37 fold enrichment (6-mer frequency, TF over GST control)"
same,binding signal,ELF4,"1.37 fold enrichment (6-mer frequency, TF over GST control)"
same,binding signal,ELK4,"1.38 fold enrichment (6-mer frequency, TF over GST control)"
same,binding signal,ETV2,"1.44 fold enrichment (6-mer frequency, TF over GST control)"
same,binding signal,ELF3,"1.5 fold enrichment (6-mer frequency, TF over GST control)"
same,binding signal,CRX,"1.11 fold enrichment (6-mer frequency, TF over GST control)"
same,binding signal,ETV1,"1.47 fold enrichment (6-mer frequency, TF over GST control)"
same,binding signal,ERF,"1.37 fold enrichment (6-mer frequency, TF over GST control)"
same,binding signal,ETV3L,"1.59 fold enrichment (6-mer frequency, TF over GST control)"
same,binding signal,ETS2,"1.35 fold enrichment (6-mer frequency, TF over GST control)"
same,binding signal,SPDEF,"1.41 fold enrichment (6-mer frequency, TF over GST control)"
same,binding signal,ETV7,"1.49 fold enrichment (6-mer frequency, TF over GST control)"
same,binding signal,ELF5,"1.43 fold enrichment (6-mer frequency, TF over GST control)"
same,binding signal,ETV3,"1.38 fold enrichment (6-mer frequency, TF over GST control)"
same,binding signal,ETV6,"1.61 fold enrichment (6-mer frequency, TF over GST control)"
